In all, about 360,000 compounds went through this assay and about 430 (0.12%) were called active. For the sample, actives were picked, then their nearest neighbours and some compounds at random. A number with no mark means an inactive call.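 How the source made its calls: active means inhibition above the campaign mean plus 3 SD, with each screening campaign given its own cutoff (cut at about 60% in these data); inactive means the rest.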

Experimental findings from PubChem BioAssay AID588354 (The Scripps Research Institute Molecular Screening Center, 2011) are described below.

For this test, the target named is Nuclear receptor coactivator 1 (Homo sapiens) (UniProt Q15788). In words: NCOA1 GAL4-fusion reporter inhibition – cell-based, luminescence, primary screen (AID 588354).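 Further: 0% = DMSO treated cells and 100% = gossypol at 36 µM.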 The conditions noted are these: HEK293 GAL4-SRC1 luciferase reporter, at 3.6 µM, stronger effect = higher value.
Sequence of Nuclear receptor coactivator 1 (Homo sapiens) (Q15788 whole entry, looked up, the tested form may be a part): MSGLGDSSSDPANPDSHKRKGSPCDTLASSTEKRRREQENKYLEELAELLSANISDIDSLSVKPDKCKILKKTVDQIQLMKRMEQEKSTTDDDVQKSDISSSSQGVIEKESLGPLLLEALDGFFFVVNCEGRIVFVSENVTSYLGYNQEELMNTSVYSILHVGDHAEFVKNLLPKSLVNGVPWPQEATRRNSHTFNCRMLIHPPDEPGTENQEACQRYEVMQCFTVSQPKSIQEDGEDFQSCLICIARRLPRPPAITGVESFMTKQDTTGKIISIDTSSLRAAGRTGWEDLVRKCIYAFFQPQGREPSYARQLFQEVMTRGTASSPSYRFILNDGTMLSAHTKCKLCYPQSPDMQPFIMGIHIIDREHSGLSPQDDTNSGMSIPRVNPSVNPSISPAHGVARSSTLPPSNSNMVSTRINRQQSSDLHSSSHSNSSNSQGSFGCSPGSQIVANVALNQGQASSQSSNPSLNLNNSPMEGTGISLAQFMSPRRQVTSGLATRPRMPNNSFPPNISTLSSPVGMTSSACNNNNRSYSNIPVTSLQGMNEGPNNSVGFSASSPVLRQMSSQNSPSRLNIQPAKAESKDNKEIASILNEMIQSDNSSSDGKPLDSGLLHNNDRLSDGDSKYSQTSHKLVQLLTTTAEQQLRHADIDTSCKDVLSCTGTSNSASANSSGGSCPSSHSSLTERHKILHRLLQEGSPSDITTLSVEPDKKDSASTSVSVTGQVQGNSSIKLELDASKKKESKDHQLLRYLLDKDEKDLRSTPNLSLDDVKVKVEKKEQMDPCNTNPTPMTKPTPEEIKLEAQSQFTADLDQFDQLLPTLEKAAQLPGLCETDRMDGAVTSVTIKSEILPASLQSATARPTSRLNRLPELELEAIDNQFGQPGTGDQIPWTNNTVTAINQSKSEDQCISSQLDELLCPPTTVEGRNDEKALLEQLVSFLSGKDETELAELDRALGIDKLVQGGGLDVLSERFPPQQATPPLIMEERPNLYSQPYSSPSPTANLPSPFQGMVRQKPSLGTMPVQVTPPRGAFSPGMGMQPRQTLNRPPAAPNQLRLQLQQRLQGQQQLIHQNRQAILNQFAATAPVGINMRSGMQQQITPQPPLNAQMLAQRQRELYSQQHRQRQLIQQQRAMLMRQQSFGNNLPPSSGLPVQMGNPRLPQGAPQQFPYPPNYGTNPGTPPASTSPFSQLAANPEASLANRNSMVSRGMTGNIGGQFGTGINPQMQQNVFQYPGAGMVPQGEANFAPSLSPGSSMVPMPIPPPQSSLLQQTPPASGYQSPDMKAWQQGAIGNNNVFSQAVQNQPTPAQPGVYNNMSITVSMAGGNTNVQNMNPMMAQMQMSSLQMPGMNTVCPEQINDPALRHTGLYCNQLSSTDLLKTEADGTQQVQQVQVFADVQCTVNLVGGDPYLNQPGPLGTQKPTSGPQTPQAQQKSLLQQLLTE
Turning to `C=CCC1(CC=C)CCCN1C(=O)c1cc(COc2ccc(-n3cncn3)cc2)on1`, the inhibition – broadly, the change of the read-out against control, counted positive when it falls – is -1.06%. In the case of `CC(=O)c1ccc(N2CCN(C(=O)CCNC(=O)Cn3ccc4ccccc4c3=O)CC2)cc1`, the inhibition was 3.75%.

Turning to `CCOC(=O)CC1COCCN1C(=O)c1cc(COc2ccc(F)c(F)c2)on1` (stereo unspecified), the inhibition is -5.67%.

Consider `FC(F)(F)c1nc(-c2ccccc2)ncc1-c1nnnn1-c1ccccc1`, for which the inhibition is 2.72%. Next, `CC(C)CCNC(=O)CCNS(=O)(=O)c1ccc(Cl)cc1`: -13%.

Consider `Cc1[nH]c(C)c(S(=O)(=O)N2CCC(C)CC2)c1C(=O)N1CCCC1`, for which the inhibition was 0.69%. For the compound `CCOc1ccc(S(=O)(=O)N2CCN(C(=O)c3oc4ccccc4c3C)CC2)cc1`, the inhibition was -3.94%. Next, `COc1ccc(Cn2cccc(NC(=O)Nc3ccc(C#N)cc3)c2=O)cc1`: 13.7%; `O=C(COC(=O)CCOc1ccccc1)Nc1cc(S(=O)(=O)N2CCCCC2)ccc1Cl`: -9.87%. For the compound `CCN(CC)C(=O)[C@H]1C[C@H](CC(=O)NCC23CC4CC(CC(C4)C2)C3)C(=O)N2CCc3c([nH]c4cc(CCC(=O)N(C)C)ccc34)[C@]12C`, the inhibition was 4.03%. Regarding `COC(=O)Cc1[nH]n(-c2nc3ccccc3s2)c(=O)c1C(C)=Nc1ccc(OC)cc1`, the inhibition was 81.3% (active). Consider `O=C(Nc1cc(-c2nc3ncccc3o2)ccc1Cl)c1ccco1`, for which the inhibition was -8.08%.

Take `CCOC(=O)N1CCC(O)(c2cc(C)c(C)cc2C)CC1`: the inhibition was -15.8%. As for `Cc1ccc(N2C(=O)CN=C2Nc2nc(C)cc(C)n2)cc1`, the inhibition is 0.5%. For the compound `O=C(Cc1ccccn1)c1ccc(O)cc1O`, the inhibition was -0.25%.

As to `O=C(CCNC(=O)c1ccc([N+](=O)[O-])cc1)Nc1ccccc1N1CCOCC1`, the inhibition is -16.9%. `CC(C)(C)SCCSC1=CC(=O)CC(c2ccccc2)C1` (stereo unspecified): the inhibition was -111%.

Consider `COc1cccc(/C=C(/CC(=O)Nc2ccc(N3CCOCC3)cc2)c2nc3ccccc3s2)c1`, for which the inhibition is -38.5%.

Turning to `c1ccc2cc3c(NCCN4CCOCC4)ccnc3cc2c1`, the inhibition was 61.6% (active).

Regarding `O=C(NN=Cc1ccccc1O)NN=Cc1ccccc1O`, the inhibition is 63% (active). In the case of `C[C@H]1CN([C@@H](C)CO)C(=O)c2cc(-c3cccc(F)c3)cnc2O[C@@H]1CN(C)S(C)(=O)=O`, the inhibition was 4.48%.

With `Cc1nc(COc2cc3oc(=O)cc(C)c3cc2Cl)cs1`, the inhibition was -6.18%. Next, `COCCn1nnnc1CN1CCC(NC(=O)Nc2cccc(OC)c2)CC1`: 0.56%. For `COc1ccc(-c2c(C#N)cnc(C)c2C)c(O)c1OC`, the inhibition is -0.11%.

`CC(Oc1ccc(Cl)cc1Cl)C(=O)/C=C/N(C)C` (stereo unspecified): the inhibition was -17.4%. In the case of `C=CCOc1ccccc1/C=N/NC(=O)Cc1ccccc1`, the inhibition is -8.79%. Consider `CCOc1ccc(CNC(=O)C2CC(=O)N(C3CCCC3)C2)cc1OC` (stereo unspecified), for which the inhibition is -4.04%. In the case of `Cc1cc(C)c2c(c1)c(C)cc1nnc(SCC(=O)NCc3ccco3)n12`, the inhibition was -10.2%.

For `C[C@H]1CN([C@@H](C)CO)C(=O)c2cc(Br)cnc2O[C@H]1CN(C)S(=O)(=O)c1cccs1`, the inhibition was -44.2%.

In the case of `O=C(NC1CCCC1)C(c1ccc(N2CCOCC2)cc1)N(C(=O)c1ccco1)c1ccccc1F` (stereo unspecified), the inhibition was 5.48%. In the case of `Brc1ccc2ncnc(NCc3cccnc3)c2c1`, the inhibition is 66.1% (active).

Consider `CCCCc1nc2c(=O)[nH]c3ccccc3c2o1`, for which the inhibition was -5.89%. As for `CC1CCCCC12NC(=O)N(CC(=O)N1CCN(c3ccccc3)CC1)C2=O` (stereo unspecified), the inhibition is 1.99%. On to `COC(=O)c1ccc(NC(=O)CSc2nncc3ccc(OC)c(OC)c23)cc1`, for which the inhibition is -23.3%. For the compound `CCn1c(C(C)C)n[nH]c1=S`, the inhibition was -20.3%. As to `COc1ccc(CCN2C(=O)N(c3ccc(OC)cc3)C(=O)C2CC(=O)Nc2ccc(OC)cc2)cc1` (stereo unspecified), the inhibition was -12.4%. In the case of `Cc1cc2c(cc1C)N(Cc1ccccc1)C1=NCCCN12`, the inhibition was 21.9%. `N#CCCN(C(=O)Nc1ccc(Cl)c(Cl)c1)C1CCCCC1`: the inhibition is 4.76%. As for `CCC(C)c1ccccc1NC(=O)CN(C)CC(=O)Nc1ccccc1SC` (stereo unspecified), the inhibition is 3.11%. As to `COc1ccc(Nc2ncnc3ccc(Br)cc23)c(OC)c1`, the inhibition was 81.9% (active). `CC(CCn1cccn1)NC(=O)CCc1nnc(CCc2ccccc2)o1` (stereo unspecified): the inhibition was 11.7%.

Regarding `CN(Cc1cccs1)C(=O)CN1C(=O)c2ccccc2S1(=O)=O`, the inhibition was -19.1%.

Regarding `CCCCNS(=O)(=O)c1ccc2nc(SCC(=O)Nc3cc(C)cc(C)c3)[nH]c2c1`, the inhibition is 12%. Next, `Cc1ccc(S(=O)(=O)N2CCN=C2SCc2c(F)cccc2Cl)cc1`: -14.6%; `COc1ccc(N2CCN(C(=O)Cn3cnc4sc(C)c(S(=O)(=O)N5CCOCC5)c4c3=O)CC2)cc1`: 1.72%; `CC(C)CN(C(=O)CSc1nncn1C)C1CCS(=O)(=O)C1` (stereo unspecified): 14%.

Turning to `Cc1ccnc2nc(C(=O)OCC(=O)N(CC(C)C)CC(C)C)nn12`, the inhibition was 2.84%.

Take `CN(c1ccc2nc3ccccc3c(=O)n2n1)C1CCCCC1`: the inhibition was 71.9% (active).

Take `CCN(CC(=O)Nc1ccc2c(c1)OCCO2)Cc1cc(=O)oc2cc(C)c(C)cc12`: the inhibition was 1.42%. Next, `Cc1cc(=O)oc2c3c(cc(OCC(=O)NCC(O)c4ccccc4)c12)OC(C)(C)CC3` (stereo unspecified): -22.4%; `CCn1nc(NC(=O)c2ccco2)c2cc3ccc(C)cc3nc21`: 5.64%; `CC(OC(=O)c1ccc(-n2cnnn2)cc1)C(=O)NCc1ccccc1` (stereo unspecified): -1.03%. `Nc1nc(SCC(=O)N2CCN(S(=O)(=O)c3ccc(Cl)cc3)CC2)n[nH]1`: the inhibition is 9.56%. `O=C(O)C1CCCN1C1=NS(=O)(=O)c2ccccc21` (stereo unspecified): the inhibition is 12.2%. For `CCn1c(SCC(=O)N2CCCC2=O)nc2ccccc21`, the inhibition is 16.1%. Regarding `CC1CN(c2nc(-c3ccccc3)nnc2-c2ccccc2)CC(C)O1` (stereo unspecified), the inhibition is 10.6%. With `CCCCOC(=O)NCN1C(=O)C2C3C=CC(C3)C2C1=O` (stereo unspecified), the inhibition is 1%. Next, `O=C(COC(=O)C1CCN(S(=O)(=O)c2ccc3c(c2)OCCO3)CC1)Nc1ccccc1OC(F)F`: 6.03%. Next, `CN(C)/C=C(/C(=O)c1ccccc1Cl)S(C)(=O)=O`: -22.7%. `CCC(C)NC(=O)c1cc(Cl)ccc1OC` (stereo unspecified): the inhibition was 3%. As to `O=C(c1cccc(-n2cccc2)c1)N1CCN(S(=O)(=O)c2ccc(F)cc2)CC1`, the inhibition is -2.17%.

With `CC(C)c1cccc(C(C)C)c1Nc1cn[nH]c1`, the inhibition is -5.74%. Next, `C=CCn1c(C)cc(C2=NNC(=NCC)SC2)c1C`: 87.5% (active). Turning to `CCOC1=C2CN(S(=O)(=O)c3ccc(C)cc3)[C@H](c3cccs3)C[C@H]2[C@H]2C(=O)N(c3ccccc3)C(=O)[C@H]2C1`, the inhibition was 0.21%.

As for `COc1cc2c3c(c1)/C(=C1/SC(=S)NC1=O)C(=O)N3C(C)(C)C=C2C`, the inhibition was -18%.

With `O=C(c1ccc[nH]c1=S)N1CCN(S(=O)(=O)c2ccc(Br)cc2Cl)CC1`, the inhibition is -3.09%. Next, `CCN(C(=O)COC(=O)CCOc1cccc(C)c1)c1c(N)n(Cc2ccccc2)c(=O)[nH]c1=O`: 4.13%; `COc1ccc([C@H]2[C@H](C(C)=O)N3N=Cc4ccccc4C3C23C(=O)OC(C)(C)OC3=O)cc1` (stereo partly specified): -26.2%; `COc1ccc(C2=Nn3c(nnc3-c3ccccc3OC)SC2)cc1OC1CCCC1`: -15.9%. Regarding `O=S(=O)(NCc1ccc2c(c1)OCO2)c1cccc2nsnc12`, the inhibition is -3.02%. Turning to `Cc1ccccc1-c1cc(C(=O)NCC2CC2)n(CC2CC(c3cccnc3)=NO2)n1` (stereo unspecified), the inhibition is 2.14%. For the compound `Cc1cc(C)n2nc(C(=O)N(C)C(c3ccccc3)c3ccccc3)nc2n1`, the inhibition is -3.03%. For the compound `O=C(CC1Nc2ccccc2NC1=O)Nc1ccccc1` (stereo unspecified), the inhibition was -51.2%. Next, `CN(C(=O)Nc1ccc(Cl)cc1)n1cnc2ccccc2c1=O`: -15.6%; `COc1ccccc1C(=O)NC(=O)COC(=O)c1ccco1`: 3.45%; `CC[C@H]1CN2CCc3cc(OC)c(OC)cc3[C@@H]2C[C@@H]1C[C@H]1NCCc2cc(OC)c(OC)cc21`: 94.8% (active). As for `CCN(CC)S(=O)(=O)c1ccc(N2CCN(C)CC2)c(NC(=O)Nc2ccccc2F)c1`, the inhibition was -0.49%.

In the case of `COc1ccc(NC(=O)CN(C)C(=O)CNC(=O)C2CCCCC2)cc1`, the inhibition is 6.97%.

Consider `O=C(NCCN1CCOCC1)c1cc(Sc2cccc(Cl)c2)nc2ccccc12`, for which the inhibition is -5.48%. Regarding `CCC(C)C(=O)Nc1cc([N+](=O)[O-])ccc1Cl` (stereo unspecified), the inhibition was -3.1%. On to `CN(Cc1ccc(CNC[C@H]2O[C@@H](n3cnc4c(N)ncnc43)[C@H](O)[C@@H]2O)o1)S(C)(=O)=O`, for which the inhibition was -4.89%. Next, `Cc1nc(-c2ccccc2)sc1-c1nc(-c2ccccc2)ncc1S(=O)(=O)c1ccccc1`: 7.02%. Take `COc1cccc(OCc2cc(/C=N/NC(=O)c3nc(Cl)c(Cl)c(N)c3Cl)ccc2OC)c1`: the inhibition was -14.2%. `S=C(Cc1ccc(Cl)cc1)N1CCOCC1`: the inhibition is -5.3%. Next, `CCN(c1ccccc1)S(=O)(=O)c1ccc(OCC(=O)N2CCCC2)cc1`: -2.15%; `CC1(C(=O)O)CCC(C(=O)Nc2ccc(Cl)c(Cl)c2)C1(C)C` (stereo unspecified): 1.51%; `COCCCC1CCN(C(=O)C2CCC(=O)N(C3CCCCCC3)C2)CC1` (stereo unspecified): 2.7%. On to `O=C(NCCc1ccccc1)Oc1ccc(Cl)cc1`, for which the inhibition is -56.8%. With `Cc1cc(NC(=O)CSC2=NS(=O)(=O)c3cc(Cl)ccc3N2)no1`, the inhibition was -31%. `COc1ccc(OC)c(Nc2nc3ccccc3n3cnnc23)c1`: the inhibition was 1.7%. In the case of `CC1(C)CC(CNCCC(c2ccc(F)cc2)c2ccco2)CCO1` (stereo unspecified), the inhibition was 12.7%.
